From PubChem BioAssay AID1345085 (National Center for Advancing Translational Sciences (NCATS), 2018)
Results filed as inconclusive are left out. Activity calls are given as the source filed them. The call rests on the fitted dose curve; in most records, active means well fitted cell-killing curve with a large enough effect; inconclusive means small, poorly fitted or top-dose-only effect, or effect the other way; inactive means no such curve, though single readings can be large or run the other way.

Tested on: Hek293T
Experiment: Confirmatory qHTS for gynecologic anti-cancer compounds from libraries of approved drugs and bioactive compounds; further: nearly all actives have a fitted effect of over 55% in size
Conditions: gynecologic cancer cell panel viability, ATPlite luminescence, 48 h; series mostly up to 57.6 µM
In short: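 1,000 cells/well; 16 h pre-incubation 37 C, 5% CO2; pin-transferred cpd in DMSO, 11 conc (1:3), 57.5 uM–0.977 nM; 48 h; ATPlite, 15 min RT; luminescence → IC50.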
Potency means the concentration at half of the fitted maximal effect.

| SMILES | Potency |
| --- | --- |
| CC(C)CC(=O)Nc1n[nH]c2c1CN(C(=O)C1CCN(C)CC1)C2(C)C | 1.37 µM (active) |
| Nc1ccccc1NC(=O)c1ccc(CNC(=O)OCc2cccnc2)cc1 | inactive |
| COc1cc(Nc2ncc(F)c(Nc3ccc4c(n3)N(COP(=O)(O)O)C(=O)C(C)(C)O4)n2)cc(OC)c1OC | inactive |
| COc1cc(Nc2ncc3c(n2)-c2ccc(Cl)cc2C(c2c(F)cccc2OC)=NC3)ccc1C(=O)O | inactive |
| CCCCc1nc2cc(/C=C/C(=O)NO)ccc2n1CCN(CC)CC | 1.72 µM (active) |
| Cc1nc(N)nc(N)c1-c1ccc(Cl)c(Cl)c1 | 1.22 µM (active) |
| CS(=O)(=O)c1ccc(-c2cnc(N)c(C(=O)Nc3ccccc3)n2)cc1 | inactive |
| Cc1cnc(Nc2cccc(CN3CCOCC3)c2)nc1Nc1cccc(S(=O)(=O)NC(C)(C)C)c1 | inactive |
| CC1=C(CO)C(=O)O[C@@H]([C@@H](C)[C@H]2CC[C@H]3[C@@H]4C[C@H]5O[C@]56[C@@H](O)C=CC(=O)[C@]6(C)[C@H]4CC[C@]23C)C1 | 2.37 µM (active) |
| NC(=O)c1ccc2nc(-c3ccc(Oc4ccc(Cl)cc4)cc3)[nH]c2c1 | 0.0217 µM (active) |
| CCS(=O)(=O)N1CCN(c2ccc(Nc3ncc(C(N)=O)c(NC4CC4)n3)cc2)CC1 | 17.2 µM (active) |
| CN1C2CCC1CC(OC(=O)[C@H](CO)c1ccccc1)C2 (some centres undefined) | inactive |
| CN(C)CC/C=C1\c2ccccc2COc2ccccc21 | inactive |
| COc1cc2c(c(OC)c1OC)-c1ccc(OC)c(=O)cc1[C@@H](NC(C)=O)CC2 | inactive |
| CC(C)C[C@H](NC(=O)[C@H](Cc1ccccc1)NC(=O)c1cnccn1)B(O)O | 0.0306 µM (active) |
| CCC1C(=O)N(C)c2cnc(Nc3ccc(C(=O)NC4CCC(N5CCN(CC6CC6)CC5)CC4)cc3OC)nc2N1C(C)C (centres undefined) | 0.0611 µM (active) |
| CC(C)Nc1cc(-c2c[nH]c(C(=O)N[C@H](CO)c3cccc(Cl)c3)c2)c(Cl)cn1 | inactive |

| SMILES | Potency |
| --- | --- |
| Nc1ccc(C(=O)Nc2cccc(-c3nc(N4CCOCC4)c4oc5ncccc5c4n3)c2)cn1 | inactive |
| CCN1CCN(Cc2ccc(-c3cc4c(NC(C)c5ccccc5)ncnc4[nH]3)cc2)CC1 (centres undefined) | 27.3 µM (active) |
| COc1cc2c(Nc3ccc(NC(=O)c4ccccc4)cc3)ncnc2cc1OCCCN1CCOCC1 | 24.3 µM (active) |
| O=C(O)c1ccc(Nc2ncc3c(n2)-c2ccc(Cl)cc2C(c2c(F)cccc2F)=NC3)cc1 | inactive |
| NC(=O)c1cccc2cn(-c3ccc([C@@H]4CCCNC4)cc3)nc12 | inactive |
| CC(C)(C(=O)NCC(F)(F)C(F)(F)F)C(=O)NC1C(=O)Nc2ccccc2-c2ccccc21 (centres undefined) | inactive |
| CCOc1cc2ncc(C#N)c(Nc3ccc(F)c(Cl)c3)c2cc1NC(=O)/C=C/CN(C)C | 15.3 µM (active) |
| CNC(=O)c1nn(C)c2c1C(C)(C)Cc1cnc(Nc3ccc(N4CCN(C)CC4)cc3)nc1-2 | 4.32 µM (active) |
| CC(=O)c1cnc2ccc(-c3cc(Cl)c(O)c(Cl)c3)nc2c1NC1CCC(CN(C)C)CC1 (centres undefined) | 0.0352 µM (active) |
| CC(C)Oc1ccc2c(=O)c(-c3ccccc3)coc2c1 | 4.85 µM (active) |
| CC(C)n1nc(-c2cc3cc(O)ccc3[nH]2)c2c(N)ncnc21 | 6.85 µM (active) |
| O=C(c1ccc(/C=C/c2n[nH]c3ccccc23)cc1)N1CCNCC1 | 21.7 µM (active) |
| Cc1ccc(C(N)=O)cc1Nc1nccc(-c2cn(C(C)C)c3cnccc23)n1 | 13.7 µM (active) |
| COc1cc2c(cc1-c1c(C)noc1C)ncc1[nH]c(=O)n(C(C)c3ccccn3)c12 (centres undefined) | inactive |
| CN(Cc1cnc2nc(N)nc(N)c2n1)c1ccc(C(=O)N[C@@H](CCC(=O)O)C(=O)O)cc1 | 0.109 µM (active) |
| Cc1nc(Nc2n[nH]c3c2CN(C(=O)NC(CN(C)C)c2ccccc2)C3(C)C)c2sccc2n1 (centres undefined) | 9.68 µM (active) |
| C[C@@]1(C(=O)Nc2ccc(F)nc2)CCCN1c1nc(Nc2cc(C3CC3)[nH]n2)c2cccn2n1 | inactive |
